The structures appear in SMILES notation. The panel holds about 83,000 compounds, 20% with a hit somewhere; the sample as a whole holds those more often.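 Method: cells in 96-well plates; compound added at one concentration; 48 h incubation; percent growth measured; values under 10 scored active.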 A number with no mark means an inactive call. Active and inactive are the calls of the source.

Holding throughout (experiment): NCI-60 one-dose screen, 48 h (100 = growth as untreated, 0 = no growth, -100 = all killed)
Holding throughout (settings): 10 µM unless noted

The subject of assay [1] is SK-MEL-2 melanoma.
Assay [2] deals with EKVX NSCLC.
In assay [3] the test system is SN12C renal.
The subject of assay [4] is UO-31 renal.
Assay [5] has as its system TK-10 renal.
In assay [6] the test system is ACHN renal.
Assay [7] concerns CAKI-1 renal.
Assay [8] has as its system A498 renal.
For assay [9], the system named is CCRF-CEM leukemia.
In assay [10] the test system is RPMI-8226 leukemia.
Assay [11] concerns OVCAR-8 ovarian.
Assay [12] relates to OVCAR-5 ovarian.
Assay [13] deals with OVCAR-4 ovarian.
The test system of assay [14] is SK-OV-3 ovarian.
The subject of assay [15] is IGROV1 ovarian.
Assay [16] relates to OVCAR-3 ovarian.
In assay [17] the test system is HS 578T breast.
For assay [18], the system named is NCI/ADR-RES ovarian.

`COc1cccc(-c2nc3sccn3c2-c2ccnc(NCCNS(=O)(=O)c3ccc(C(F)(F)F)cc3)c2)c1`: the growth in assay [1] is 47.5%; in assay [2], 40.4%; in assay [3] it was 40.7%; in [4] it was -23.8% (active); in [5] it was 49.2%; in assay [6], -60.2% (active). Also, the growth was 34.5% in [7]; 18.9% in assay [8]; 22.6% in assay [9]; 3.52% (active) in [10]; 27.1% in [11]; 88% in [12]. Moreover, the growth is 16.3% in assay [13]; 40.5% in assay [14]; 45.2% in [15]; 40.7% in assay [16]; 30.5% in assay [17]; 19.9% in [18].

With `Oc1ccc(CN2CCC(N3CCOCC3)CC2)c2cccnc12`, the growth is -6.57% (active) in assay [1]; 59.4% in assay [2]; 11.8% in [3]; 14.5% in [4]; 30.6% in [5]; 12.8% in [6]. Besides, the growth in assay [7] is 43.2%; in assay [8], 71.1%; in [9], 22.4%; in assay [10], 7.8% (active); in [11] it was 19%; in assay [12] it was 48.8%. For the same molecule, the growth is 30.9% in assay [13]; 36.1% in assay [14]; 34.9% in assay [15]; 29.9% in assay [16]; 24.4% in assay [17]; 48.3% in assay [18].

For the molecule `O=S(=O)(O)c1ccc(N/N=C/c2ccccc2Cl)cc1`, the growth in [1] was 102%; in [2], 116%; in assay [3] it was 106%; in [4] it was 82.7%; in assay [5], 104%; in assay [6], 99.6%. The growth in [7] is 89.8%; in assay [8], 100%; in assay [9], 95.4%; in assay [10], 98.7%; in assay [11], 115%; in assay [12], 104%. Moreover, the growth in [13] was 112%; in assay [14], 112%; in [15], 101%; in assay [16], 119%; in assay [18] it was 110%.

As for `COc1cc(Cn2ncc3ccc(NC(=O)c4cc5ccccc5oc4=N)cc32)cc(OC)c1OC`, the growth in assay [1] is 88%; in assay [2], 71.5%; in assay [3], 87.2%; in assay [4], 51.3%; in assay [5] it was 91.4%; in assay [6] it was 57.1%. Also, the growth is 82.4% in assay [7]; 98.3% in assay [8]; 52.2% in assay [9]; 51.7% in assay [10]; 86.8% in [11]; 58.3% in assay [12]. The growth in [13] is 86.6%; in assay [14] it was 79.4%; in assay [15], 46%; in assay [16], 38.8%; in assay [17], 90%; in assay [18], 50%.

For the molecule `Cc1cc(C)c(-c2c(C)cc(C)cc2CBr)c(CBr)c1`, the growth in assay [1] is 94.5%; in assay [2], 102%; in assay [3], 80.3%; in [4], 75.9%; in assay [5], 103%; in [6], 75%. The growth in assay [7] is 87.6%; in assay [8] it was 73.1%; in assay [9], 42%; in assay [10] it was 50.2%; in assay [11], 68.3%; in [12], 97.1%. Moreover, the growth in assay [13] was 74.1%; in [14] it was 101%; in [15], 90.3%; in [16], 90.9%; in assay [17], 86.6%; in assay [18], 72.2%.

Take `COc1ccc(N=C(c2ccccc2)C2C(=O)c3ccccc3C2=O)cc1`: the growth is 40.8% in [1]; 104% in [2]; 104% in [3]; 40.5% in assay [4]; 103% in [5]; 72.1% in [6]. In addition, the growth is 88.1% in assay [7]; 61.2% in assay [8]; 46.1% in assay [9]; 37.2% in [10]; 83.3% in assay [11]; 104% in assay [12]. Besides, the growth in assay [13] was 77.3%; in [14], 108%; in [16] it was 82.3%; in assay [17] it was 86.9%; in assay [18], 91.9%.

Take `O=C(CCc1nnc(CN(c2ccccc2)c2ccccc2)o1)c1nc2ccccc2[nH]1`: the growth in assay [1] is 88.7%; in assay [2], 63.4%; in assay [3], 86.9%; in [4], 61.3%; in assay [5] it was 117%; in assay [6], 108%. Besides, the growth was 84.1% in assay [7]; 80.5% in assay [8]; 77.6% in assay [9]; 70.7% in assay [10]; 88.3% in [11]; 108% in [12]. In addition, the growth in assay [13] is 82.9%; in assay [14], 96.2%; in [15], 74.6%; in [16] it was 95%; in [17] it was 92.3%; in assay [18], 91.4%.

With `CCN1C(=O)N(CC)C2C1NN=c1s/c(=C\c3cccs3)c(=O)n12` (configuration not stated), the growth is 42% in assay [1]; 60.6% in assay [2]; 29.7% in [3]; 50.2% in assay [4]; 5.35% (active) in assay [5]; 42.2% in [6]. In addition, the growth is 35.4% in [7]; -12.4% (active) in assay [8]; 26.6% in assay [9]; 37.7% in assay [10]; 16.9% in assay [11]; 41.3% in assay [12]. Also, the growth in assay [13] was 53.2%; in assay [14] it was 45.6%; in assay [15], 27.4%; in assay [16] it was -17.5% (active); in [17], 22.5%; in assay [18], -16.5% (active).

Values taken from PubChem BioAssay (NCI).
